# According to PubChem BioAssay AID1159580 (chemical genetic matrix, 2015):
# Several values for one entry are separate records, joined by “and”; a condition that tells them apart may be missing. Equal values may be shown once. Hit rate of the full screen: of about 5,500 compounds, about 2,000 (36%) were called active. Another 18% or so got no clear call; they are omitted. Some of the results follow. A number with no mark means an inactive call. Cut-off read from the data, not from the text of the source: active = normalized growth mostly below about 0.91 (no sharp cut-off); inconclusive = no clear call, values can overlap the other calls; inactive = mostly above about 0.92.
# Experiment: chemical genetic growth profiling, strain panel (AID 1159580);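 note: tested at 20 µM; growth read once vehicle control cultures reached saturation at 30 °C; 1 = growth at the plate median or of vehicle wells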
# Details: S. cerevisiae deletion strains, growth OD
smiles,measurement,setting,value
CC(NCCC(c1ccccc1)c1ccccc1)c1ccccc1 (configuration not stated),normalized growth,"locus YAL013W, strain DEP1, stronger effect = lower value",0.925
same,normalized growth,"locus YAL021C, strain ccr4, stronger effect = lower value",0.592 (active)
same,normalized growth,"locus YAL026C, strain drs2, stronger effect = lower value",0.47 (active)
same,normalized growth,"locus YAL030W, strain snc1, stronger effect = lower value",0.992
same,normalized growth,"locus YBL061C, strain skt5, stronger effect = lower value",0.934
same,normalized growth,"locus YBR009C, strain hhf1, stronger effect = lower value",0.953
same,normalized growth,"locus YBR021W, strain FUR4, stronger effect = lower value",0.447 (active)
same,normalized growth,"locus YBR023C, strain chs3, stronger effect = lower value",0.799 (active)
same,normalized growth,"locus YBR171W, strain sec66, stronger effect = lower value",1
same,normalized growth,"locus YBR229C, strain ROT2, stronger effect = lower value",0.946
same,normalized growth,"locus YBR231C, strain swc5, stronger effect = lower value",0.944
same,normalized growth,"locus YBR279W, strain paf1, stronger effect = lower value",0.893 (active)
same,normalized growth,"locus YCL011C, strain gbp2, stronger effect = lower value",0.97
same,normalized growth,"locus YCL016C, strain dcc1, stronger effect = lower value",0.964
same,normalized growth,"locus YCL029C, strain bik1, stronger effect = lower value",0.975
same,normalized growth,"locus YCL061C, strain MRC1, stronger effect = lower value",1.02
same,normalized growth,"locus YCL069W, strain vba3, stronger effect = lower value",1.01
same,normalized growth,"locus YCR088W, strain abp1, stronger effect = lower value",1.02
same,normalized growth,"locus YDL005C, strain med2, stronger effect = lower value",1.03
same,normalized growth,"locus YDL035C, strain GPR1, stronger effect = lower value",0.908
same,normalized growth,"locus YDL040C, strain nat1, stronger effect = lower value",0.991
same,normalized growth,"locus YDL074C, strain BRE1, stronger effect = lower value",0.831
same,normalized growth,"locus YDL101C, strain DUN1, stronger effect = lower value",0.971
same,normalized growth,"locus YDL134C, strain PPH21, stronger effect = lower value",0.968
same,normalized growth,"locus YDL185W, strain tfp1, stronger effect = lower value",0.959
same,normalized growth,"locus YDL192W, strain arf1, stronger effect = lower value",0.985
same,normalized growth,"locus YDR001C, strain nth1, stronger effect = lower value",1.01
same,normalized growth,"locus YDR069C, strain doa4, stronger effect = lower value",0.57 (active)
same,normalized growth,"locus YDR101C, strain arx1, stronger effect = lower value",0.994
same,normalized growth,"locus YDR137W, strain rgp1, stronger effect = lower value",0.981
same,normalized growth,"locus YDR150W, strain NUM1, stronger effect = lower value",0.97
same,normalized growth,"locus YDR159W, strain sac3, stronger effect = lower value",1.09
same,normalized growth,"locus YDR162C, strain NBP2, stronger effect = lower value",0.936
same,normalized growth,"locus YDR195W, strain ref2",1.28 [resistant] (active)
same,normalized growth,"locus YDR297W, strain sur2, stronger effect = lower value",1.01
same,normalized growth,"locus YDR318W, strain mcm21, stronger effect = lower value",0.952
same,normalized growth,"locus YDR334W, strain swr1, stronger effect = lower value",1.01
same,normalized growth,"locus YDR335W, strain msn5, stronger effect = lower value",1
same,normalized growth,"locus YDR388W, stronger effect = lower value",0.328 (active)
same,normalized growth,"locus YDR392W, strain spt3, stronger effect = lower value",0.93
same,normalized growth,"locus YDR502C, strain sam2, stronger effect = lower value",0.964
same,normalized growth,"locus YEL003W, strain gim4, stronger effect = lower value",0.988
same,normalized growth,"locus YEL037C, strain rad23, stronger effect = lower value",0.98
same,normalized growth,"locus YEL061C, strain CIN8 (second series), stronger effect = lower value",1
same,normalized growth,"locus YEL061C, strain CIN8, stronger effect = lower value",0.987
same,normalized growth,"locus YER015W, strain faa2, stronger effect = lower value",0.9 (active)
same,normalized growth,"locus YER016W, strain bim1, stronger effect = lower value",1
same,normalized growth,"locus YER110C, stronger effect = lower value",0.978
same,normalized growth,"locus YER111C, strain swi4, stronger effect = lower value",1.01
same,normalized growth,"locus YER155C, strain BEM2 (second series), stronger effect = lower value",0.978
same,normalized growth,"locus YER155C, strain BEM2, stronger effect = lower value",0.999
same,normalized growth,"locus YER167W, strain BCK2, stronger effect = lower value",0.964
same,normalized growth,"locus YFR010W, strain ubp6, stronger effect = lower value",0.559 (active)
same,normalized growth,"locus YGL078C, strain dbp3, stronger effect = lower value",0.977
same,normalized growth,"locus YGL086W, strain mad1, stronger effect = lower value",0.96
same,normalized growth,"locus YGL167C, strain pmr1, stronger effect = lower value",1.01
same,normalized growth,"locus YGL173C, strain kem1, stronger effect = lower value",0.971
same,normalized growth,"locus YGL227W, strain vid30, stronger effect = lower value",1
same,normalized growth,"locus YGL240W, strain doc1, stronger effect = lower value",1.05
same,normalized growth,"locus YGL248W, strain PDE1, stronger effect = lower value",0.979
same,normalized growth,"locus YGL253W, strain hxk2, stronger effect = lower value",0.868 (active)
same,normalized growth,"locus YGR078C, strain PAC10, stronger effect = lower value",0.909
same,normalized growth,"locus YGR135W, strain pre9, stronger effect = lower value",0.832 (active)
same,normalized growth,"locus YGR229C, strain SMI1, stronger effect = lower value",0.623 (active)
same,normalized growth,"locus YGR252W, strain gcn5, stronger effect = lower value",0.679 (active)
same,normalized growth,"locus YHR013C, strain ard1, stronger effect = lower value",0.655 (active)
same,normalized growth,"locus YHR027C, strain rpn1, stronger effect = lower value",0.944
same,normalized growth,"locus YHR030C, strain SLT2, stronger effect = lower value",0.974 and 0.983
same,normalized growth,"locus YHR079C, strain IRE1 (second series), stronger effect = lower value",0.99
same,normalized growth,"locus YHR079C, strain IRE1, stronger effect = lower value",0.982
same,normalized growth,"locus YHR094C, strain hxt1, stronger effect = lower value",0.991
same,normalized growth,"locus YHR129C, strain ARP1, stronger effect = lower value",0.974
same,normalized growth,"locus YHR142W, strain chs7, stronger effect = lower value",0.802 (active)
same,normalized growth,"locus YHR200W, strain rpn10, stronger effect = lower value",0.99
same,normalized growth,"locus YIL066C, strain RNR3, stronger effect = lower value",0.948
same,normalized growth,"locus YIL073C, strain SPO22, stronger effect = lower value",1.14
same,normalized growth,"locus YIL125W, strain kgd1, stronger effect = lower value",0.989
same,normalized growth,"locus YIR030C, strain dcg1, stronger effect = lower value",0.978
same,normalized growth,"locus YJL092W, strain hpr5, stronger effect = lower value",0.986
same,normalized growth,"locus YJL095W, strain BCK1 (second series), stronger effect = lower value",0.901 (active)
same,normalized growth,"locus YJL095W, strain BCK1, stronger effect = lower value",0.824 and 0.989
same,normalized growth,"locus YJL115W, strain asf1, stronger effect = lower value",1
same,normalized growth,"locus YJL129C, strain trk1, stronger effect = lower value",1
same,normalized growth,"locus YJL134W, strain LCB3, stronger effect = lower value",0.988
same,normalized growth,"locus YJL154C, strain vps35, stronger effect = lower value",0.998
same,normalized growth,"locus YJL164C, strain tpk1, stronger effect = lower value",0.922
same,normalized growth,"locus YJL166W, strain qcr8, stronger effect = lower value",0.914
same,normalized growth,"locus YJL168C, strain set2, stronger effect = lower value",0.991
same,normalized growth,"locus YJL187C, strain SWE1 (second series), stronger effect = lower value",0.931
same,normalized growth,"locus YJL187C, strain SWE1, stronger effect = lower value",0.978
same,normalized growth,"locus YJR043C, strain POL32, stronger effect = lower value",1
same,normalized growth,"locus YJR066W, strain TOR1, stronger effect = lower value",0.903
